The sample as a whole holds a higher share of hits than the screen did.
Pf Dd2 inh: Plasmodium falciparum Dd2 growth inhibition; P. falciparum Dd2 growth, SYBR Green, 72 h; Potency, µM (titrated, usually from 28.9 µM), inactives show at the top dose activity, negative = inhibition, actives largely listed as inhibitors; 120,000 compounds, 4.3% hits; active = well fitted inhibition curve with a large enough effect;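 note: plate controls were DMSO vehicle for no effect and reference drug for full effect; nearly all actives have a fitted effect of over 65% in size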
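Infected erythrocytes (Dd2, 0.3% parasitemia, 2.5% hematocrit final) are added to compound in RPMI-1640/Albumax II medium, grown 72 h at 37C in low oxygen, then lysed with saponin/Triton-X containing SYBR Green and read by fluorescence.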
An asterisk follows results filed as active; i = inactive; [ ] = another dose, or the depositor's remark. Potency is the fitted concentration of half-maximal effect.

SMILES	Pf Dd2 inh
Cc1noc(C)c1CC(=O)N1CC(=O)N(C2CCCCC2)CC(OCc2ccccc2)C1 (configuration not stated)	-2.8%
CCOc1ccc(C(=O)Nc2ccc3c(c2)OCCO3)cc1Br	12.2%
Cc1ncccc1OCC1CN(Cc2cccc(C(F)(F)F)c2)C(=O)c2c(ccnc2-c2ccc(OCC(=O)O)cc2)O1 (configuration not stated)	-3.8%
COc1ccccc1OCc1cc(C(=O)NCc2cccc(C)c2)n[nH]1	-8.5%
c1ccc(CN2CCC(Nc3ncncn3)C2)cc1 (configuration not stated)	-6.6%
O=C(NCCc1ccccc1)C1CCCN(C2CCN(Cc3ccccc3F)CC2)C1 (configuration not stated)	i
CCOC(=O)Cn1nc2n(c1=O)CCN(Cc1cc(C)ccc1C)C2=O	-10.6%
CCN1c2cc(C(=O)Nc3ccc(SC)cc3)ccc2C(=O)N2CCCCC21 (configuration not stated)	i
Cc1ccc(C(=O)Nc2ccc3c(N4CCOCC4)ncnc3c2)cc1C	11.2µM*
CC(C)C[C@H](CO)NC(=O)C[C@@H]1c2nc(NC(=O)c3ccco3)sc2C[C@@H]2[C@](C)(CO)[C@H](O)CC[C@]21C	8.91µM*
CCOC(=O)C1CCN(S(=O)(=O)c2cc3c4c(c2)CC(=O)N4CCC3)CC1	10µM*
O=C(NC1CCCN(c2cc(-c3ccccc3)[nH]n2)C1)c1cccc(Br)c1 (configuration not stated)	-8.6%
COc1ccc2nc(C[C@@H]3C[C@@H](C(C)C)[C@H](CNCc4ccccc4)C=C3C)[nH]c2c1	-15.1%[44.1 µM]
COCCOC1CCN(C(=O)c2cccs2)CC1	26.7%
COc1ccc(C2(CC(=O)N3CCC(Oc4ccc(F)cc4)CC3)CC(=O)N(C3CC3)C2=O)cc1 (configuration not stated)	0.5%
COc1ccc(OC)c(NC(=O)c2c(NCc3ccc(OC)c(OC)c3)sc3c2CCC3)c1	7.94µM*
CC(C(=O)NC1CC1)[C@@H]1CC[C@@]2(C)CC[C@H](NC(=O)Nc3cccc(F)c3)[C@@H](C)[C@@H]2[C@H]1O (some centres not stated)	-24.0%
COc1cccc(CNC(=O)[C@@H]2C[C@@H](O)CN2C2CCN(C(=O)c3ccco3)CC2)c1	i
O=C([C@@H]1C[C@H](F)CN1S(=O)(=O)c1ccc(Br)cc1)N1CCCCC1	-12.8%
O=C(c1ccc2nc(-c3ccccc3)cn2c1)N1C[C@@H]2CCC[C@H]1C2	-12.5%
CN(C)c1ccc(C(CNC(=O)c2ccc(C(C)(C)C)cc2)N2CCCC2)cc1 (configuration not stated)	6.31µM*
CC(=O)Nc1cccc(-c2ncc3c(n2)OCCN(Cc2ccc(F)cc2F)C3=O)c1	12.6µM*
O[C@H]1CN[C@H](c2nc(-c3ccc(OC(F)(F)F)cc3)no2)C1	-4.8%[44.1 µM]
COCc1cc(=O)n(CC(=O)Nc2ccc(C)c(Cl)c2)c(N2CCOCC2)n1	-2.0%
COC(=O)[C@H](Cc1ccc(OC)cc1)NC(=O)[C@H]1CN(C(=O)c2ccc(N(C)C)cc2)CCN1C(=O)c1cccs1	0.141µM*
SMILES	Pf Dd2 inh
CC(=O)N[C@H]1C[C@@H](Cc2cc(CN(C)C)on2)C1(C)C	-17.1%[44.1 µM]
CC1(C)[C@H](Cc2cc(CN3CCN(c4ccccc4)CC3)on2)C[C@@H]1NCC1CC1	i
CN1CCN(c2nc3c(c(=O)[nH]2)CCN(CC2CCCCC2)CC3)CC1	16.9%[5.79 µM]
O=C1CCN(S(=O)(=O)c2ccccc2)CCCN(C(=O)C2CCC2)CCN1	23.1%
COc1ccc(CN2C=C(C(=O)OCc3noc(-c4ccc(C)c(C)c4)n3)C(C)=NS2(=O)=O)cc1	i
COc1ccc(OC)c(CCNC(=O)c2cnn(-c3ccc(C)cc3C)c2C2CCN(C(=O)OC(C)(C)C)CC2)c1	-12.3%
O=C(C1CCOCC1)N1CCC(c2noc(COc3ccc(F)cc3)n2)C1 (configuration not stated)	-19.7%
CN(C)C[C@@H]1CN(c2ccncn2)C[C@H]1NC(=O)COc1ccc(Cl)cc1	7.94µM*
CCc1nc(-c2c3n(c(=O)n(CC(=O)Nc4cc(C)cc(C)c4)c2=O)CCCC3)no1	-22.0%
CN(C)CCC(=O)N1Cc2ccccc2CC2(CCCCN2C)C1 (configuration not stated)	-34.0%
CCC(C)NC(=O)C1COC2(CCCCC2)N1C(=O)c1cccc(F)c1 (configuration not stated)	-22.5%
COCC(=O)N[C@@H]1CN(Cc2cccc(F)c2F)C[C@H]1CO	-14.8%
CCC(C(=O)N1CCN(C(=O)COc2ccccc2)CC1)n1cccn1 (configuration not stated)	-7.8%
Cc1ccc(-n2nc3n(c2=O)CCN(C(=O)c2ccc(F)cc2)C3)cc1	9.6%
Cc1cccc(Cn2nc3n(c2=O)CCCCC3)c1	-1.6%
O=C(Nc1ccc(F)c(F)c1)c1cc(S(=O)(=O)NC2CCCC2)ccc1F	21.7%
Cc1ccc(-c2nnc([C@H]3CCN(C(C)C)C3)o2)cc1	i
COc1cccc(NC(=O)Cn2c(-c3cnccn3)nc(C)c(CCO)c2=O)c1	i
CCN1c2cc(C(=O)NCc3ccc(C)c(C)c3)ccc2C(=O)N2CCCCCC21 (configuration not stated)	-2.8%
COc1ccc(Nc2cc(C)c3cc(NC(=O)COc4cccc(C)c4)ccc3n2)cc1	3.98µM*
CCOc1cc(C(=O)NC2CCN(c3cc(-c4cccs4)[nH]n3)C2)cc(OCC)c1OCC (configuration not stated)	i
CCN1c2cc(C(=O)Nc3cccc(SC)c3)ccc2C(=O)N2CCCCCC21 (configuration not stated)	6.31µM*
C#CCNC(=O)C[C@@H]1c2nc(NC(=O)C(C)(C)C)sc2C[C@@H]2[C@](C)(CO)[C@H](O)CC[C@]21C	i
COc1ccc(-c2nc(C)nc3c2CCN(Cc2cccn2C)CC3)cc1	i
COCCN(C)C(=O)c1cn(C2CNC2)nn1	11.4%
SMILES	Pf Dd2 inh
Cc1cccc(CN2CCNc3cc(Nc4cccnc4)ncc3C2)c1	5.62µM*
CCC(CC)C(=O)N1CC(C(=O)NCCc2ccncc2)C2(CCOCC2)C1 (configuration not stated)	23.6%
Cc1ccccc1C(=O)N1CCCC(c2nn(-c3ccc(F)cc3)c(=O)[nH]2)C1 (configuration not stated)	i
COc1ccc(C(=O)N2CCC(c3n[nH]c(=O)n3Cc3ccc(F)cc3)CC2)cn1	i
C=CCNC(=O)c1ccc2cncn2c1	-11.1%[44.1 µM]
COc1ccc(C2CC(=O)c3c([nH]c(C(=O)OCc4ccccc4)c3C)C2)cc1 (configuration not stated)	-12.5%
COc1ccccc1-c1cc2c(ccn2Cc2ccncc2)c(N2CCOCC2)n1	-2.8%[44.1 µM]
O=C1CC(c2ccccc2)N(C(=O)CNC(=O)c2n[nH]c3ccccc23)CCCCCCN1 (configuration not stated)	10µM*
COc1ccc(Nc2ncc(-c3ccccc3OC)c3c2OCC3)cc1	i
COc1cccc(C(=O)NCC2(COc3ccccc3)C[C@@H](O)[C@@H](O)C2)c1 (some centres not stated)	i
CN1c2cc(C(=O)NCc3ccccc3)ccc2C(=O)N2CCCCC21 (configuration not stated)	i
CCCOc1nccnc1NC1CCN(C(=O)c2ccccn2)CC1	i[5.79 µM]
O=C(Nc1ccon1)[C@@H]1C[C@@H](c2ccc(F)cc2)N([S+](=O)([O-])c2ccccc2)C1	i
Cc1ccccc1CC(=O)N1CCN(C(=O)c2nnn3c2COC(c2ccc(Cl)cc2)C3)CC1 (configuration not stated)	-5.1%
C#CCNC(=O)[C@@H]1Cc2cn(Cc3ccncc3)c3cccc(c23)[C@H](CC(C)C)N1	10µM*
O=C(c1ccc2c(c1)OCO2)N1CCC2(CC1)NC(=O)N(Cc1ccccc1)C2=O	-0.1%
